Data reported in the supplement of paper PMC9492666.
Counter-ions that a name gives are not always drawn.

Assays:
HCC1937 = test: relative cell viability, compound alone, vs DMSO (fraction of DMSO control); higher = less growth inhibition; conditions: 72 h
MDA-MB-231 = test: as above; conditions: 72 h
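Further: viability read out with the CCK-8 kit in 96-well plates, screening a set of 303 compounds acting on lipid metabolism targets.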

Structure (SMILES)	relative cell viability (HCC1937)	relative cell viability (MDA-MB-231)
CCOP(=O)(OCC)C(=Cc1cc(C(C)(C)C)c(O)c(C(C)(C)C)c1)P(=O)(OCC)OCC	0.631	0.779
Nc1ncnc2c1ncn2[C@@H]1O[C@H](COP(=O)(O)O)[C@@H](O)[C@H]1O [Adenosine 5'-monophosphate]	0.663	0.81
O=C(O)C(=O)Nc1sc2c(c1C(=O)O)CCNC2	1.01	0.872
CCOc1cc(CC(=O)N[C@@H](CC(C)C)c2ccccc2N2CCCCC2)ccc1C(=O)O [Repaglinide]	1.02	0.938
C=C(C)[C@@H]1CC[C@]2(C)CC[C@]3(C)[C@H](CC[C@@H]4[C@@]5(C)CCC(=O)C(C)(C)[C@@H]5CC[C@]43C)[C@@H]12	1.04	1.08
CS(=O)(=O)c1ccc(-c2nnc(/C=C/c3nnc(-c4ccc(C#N)cc4)o3)n2-c2ccccc2Cl)nc1	1.07	0.851
CC[C@H]1[C@@H](O)[C@@H]2[C@H](CC[C@]3(C)[C@@H]([C@H](C)CCC(=O)O)CC[C@@H]23)[C@@]2(C)CC[C@@H](O)C[C@@H]12 [Obeticholic Acid]	0.901	0.856
COC(=O)c1sccc1S(=O)(=O)Nc1ccc(Nc2ccccc2)cc1OC	0.795	0.871
Nn1nnc2ccccc21 [1-Aminobenzotriazole]	1.07	0.937
O=C(O)/C=C/c1ccc(O)c(O)c1 [Caffeic Acid]	0.72	0.874
COc1ccc(-c2cc(=O)c3c(O)c(OC)c(OC)c(OC)c3o2)cc1OC	0.699	0.82
CN(CCOc1ccc(CC2SC(=O)NC2=O)cc1)c1ccccn1 (centres undefined) [Rosiglitazone maleate]	0.841	0.86
CN(C)c1cccc(-c2c3c(=O)n(-c4ccccc4Cl)[nH]c3cc(=O)n2C)c1	0.903	0.974
CC(C)=CCC(O)C1=CC(=O)c2c(O)ccc(O)c2C1=O (single isomer, unassigned; (+)) [(+)-Shikonin]	0.2	0.529
CCOC(=O)N1c2ccc(C(F)(F)F)cc2[C@@H](N(Cc2cc(C(F)(F)F)cc(C(F)(F)F)c2)C(=O)OC)C[C@H]1CC [Torcetrapib]	0.745	0.781
CC(=O)O[C@H](CC=C(C)C)C1=CC(=O)c2c(O)ccc(O)c2C1=O [Acetyl shikonin]	1.08	1.06

Structure (SMILES)	relative cell viability (HCC1937)	relative cell viability (MDA-MB-231)
C[C@H](CCC(=O)O)[C@H]1CC[C@H]2[C@@H]3CC[C@@H]4C[C@H](O)CC[C@]4(C)[C@H]3CC[C@]12C [Lithocholic acid]	1.16	0.99
C[C@@H]1O[C@@H](O[C@H]2[C@H](Oc3cc(O)c4c(c3)O[C@H](c3ccc(O)cc3)CC4=O)O[C@H](CO)[C@@H](O)[C@@H]2O)[C@H](O)[C@H](O)[C@H]1O [Naringin]	1.24	0.892
CN(C)CCOC(=O)COc1ccc(Cl)cc1 [Meclofenoxate hydrochloride]	0.782	0.933
Cc1ccc(CN(CC(O)COc2cccc3[nH]ccc23)C(C)(C)C)cc1 (centres undefined)	0.994	0.988
CC(C)CCC[C@@H](C)[C@H]1CC[C@H]2[C@@H]3CCC4=CC(=NO)CC[C@]4(C)[C@H]3CC[C@]12C [Olesoxime]	0.978	0.789
CCCCCCCCCc1ccc(B(O)O)cc1 [4-Nonylphenylboronic acid]	1.01	1.08
CCN(CC)C(=O)N1CCN(C)CC1 [Diethylcarbamazine citrate]	0.699	0.856
Cc1nc2ccc(NCc3cccc(C(F)(F)F)c3)cc2n(CCNC(=O)CO)c1=O	0.667	0.835
CCN(CC)c1ccc(C=NNC(=O)c2ccncc2)c(O)c1	0.4	0.624
COc1cc(N2CCN(C)CC2)ccc1Nc1ncc2c(n1)N(C)c1ccccc1C(=O)N2	0.666	0.655
CC(C)c1onc(-c2c(Cl)cccc2Cl)c1COc1ccc(/C=C/c2cccc(C(=O)O)c2)c(Cl)c1	1.03	0.968
COc1ccc(-n2c(SCCCN3C(=O)c4cccc5cccc(c45)C3=O)nnc2-c2ccncc2)cc1	0.661	0.877
Nc1ccc(C(=O)O)c(O)c1 [Aminopar]	1.1	0.911
O=C(Nc1ccccc1)c1cc([N+](=O)[O-])ccc1Cl	1.08	1.03
Cc1ccc(C)c(OCCCC(C)(C)C(=O)O)c1 [Gemfibrozil]	0.736	0.783
Cc1nc(-c2nc(-c3ccc(OC(F)(F)F)cc3)no2)nn1Cc1cccc(N2CCC(S(C)(=O)=O)CC2)c1	0.93	0.775
